Source: PubChem BioAssay (NCI)
The panel holds about 79,000 compounds, 15% with a hit somewhere; the sample as a whole holds those more often. Activity calls are given as the source filed them. No stated cut-off is given here; in the data, active means growth inhibition above about 70%; inactive means the rest.

What was measured:
[1] = NCI Yeast Anticancer Drug Screen. Data for the rad50 strain (AID 155);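 further: 0% = growth of vehicle-only cultures of the same strain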; settings: S. cerevisiae rad50 strain growth inhibition, active compounds read high
Summary of the method: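 A DNA repair-deficient yeast mutant serves as the test organism; compound-induced growth inhibition is calculated against vehicle-treated cells.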

[2] = NCI Yeast Anticancer Drug Screen. Data for the mec2-1 strain (AID 157); settings: S. cerevisiae mec2-1 strain, active compounds read high
Summary of the method: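 Yeast mec2-1 mutant treated with compound. Readout: growth inhibition vs vehicle controls.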

[3] = NCI Yeast Anticancer Drug Screen. Data for the sgs1 mgt1 strain (AID 161);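 further: 0% = growth of cultures given vehicle only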; settings: S. cerevisiae sgs1 mgt1 strain, active compounds read high
Summary of the method: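 Mutant yeast exposed to compound; growth scored against vehicle-only wells.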

[4] = NCI Yeast Anticancer Drug Screen. Data for the cln2 rad14 strain (AID 165);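 further: 0% = growth equal to vehicle treated cultures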; settings: S. cerevisiae cln2 rad14 strain, active compounds read high
Summary of the method: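 cln2 rad14 yeast strain; compound exposure; growth inhibition read vs vehicle controls.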

[5] = NCI Yeast Anticancer Drug Screen. Data for the bub3 strain (AID 167); settings: S. cerevisiae bub3 mutant strain, active compounds read high
Summary of the method: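 Inhibition values come from growth of compound-treated mutant yeast normalised to vehicle-treated controls.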

[6] = NCI Yeast Anticancer Drug Screen. Data for the mlh1 rad18 strain (AID 175); settings: S. cerevisiae mlh1 rad18 strain growth inhibition, active compounds read high
Summary of the method: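 Yeast w/ defined DNA-repair lesions; compound exposure; growth vs vehicle controls → % inhibition.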

[7] = at 5.0 µM (retest, dose inferred, filed as 0.5)
[8] = at 50.0 µM (retest, dose inferred, filed as 5.0)

Measured: growth inhibition

O=C(CCl)N1c2ccccc2Sc2c1ccc1ccccc21
active: [1]; [8] 90% | [1]; at 50.0 µM 82.7% | [2]; [8] 90% | [3]; [8] 94% | [3]; at 50.0 µM 90.6% | [5]; [8] 91% | [5]; at 50.0 µM 72.2% | [6]; [8] 90% | [6]; at 50.0 µM 83.4%
inactive: [1]; [7] 25% | [2]; [7] 39% | [2]; at 50.0 µM 63.9% | [3]; [7] 47% | [4]; [7] 20% | [4]; [8] 69% | [4]; at 50.0 µM 19.8% | [5]; [7] 56% | [6]; [7] 46%

O=C(/C=C/c1ccccc1)c1ccccc1O
inactive: [1]; [7] 9% | [2]; [7] 4% | [2]; [8] 49% | [3]; [7] 4% | [3]; [8] 55% | [3]; at 50.0 µM 46% | [4]; [7] 2% | [4]; [8] 40% | [4]; at 50.0 µM 53.6% | [5]; [7] 1% | [5]; at 50.0 µM 49.1% | [6]; [7] 1% | [6]; at 50.0 µM 45.6%
active: [1]; [8] 78% | [1]; at 50.0 µM 98.5% | [2]; at 50.0 µM 99.2% | [5]; [8] 80% | [6]; [8] 78%

CC1(O)CCCCCC1
inactive: [1]; [7] -13% | [2]; [7] -29% | [2]; [8] 58% | [2]; at 50.0 µM 69.7% | [3]; [7] -7% | [3]; [8] 54% | [4]; [7] 28% | [4]; [8] 68% | [5]; [7] 3% | [6]; [7] 16%
active: [1]; [8] 74% | [1]; at 50.0 µM 85% | [3]; at 50.0 µM 88.2% | [4]; at 50.0 µM 77.7% | [5]; [8] 74% | [5]; at 50.0 µM 84.2% | [6]; [8] 91% | [6]; at 50.0 µM 71.1%

Cc1nn(CCO)c(C)c1N=[N+]([O-])c1c(C)nn(CCO)c1C
active: [1]; [8] 98% | [1]; at 50.0 µM 88.8% | [2]; [8] 98% | [2]; at 50.0 µM 91.8% | [3]; [8] 98% | [3]; at 50.0 µM 89.3% | [4]; [8] 95% | [4]; at 50.0 µM 86% | [5]; [8] 97% | [5]; at 50.0 µM 90.6% | [6]; [8] 98% | [6]; at 50.0 µM 89.1%
inactive: [1]; [7] 12% | [2]; [7] 12% | [3]; [7] 24% | [4]; [7] 9% | [5]; [7] 20% | [6]; [7] 27%

CCCOC(=O)c1nc(N(CC2CCCCC2)C(=O)NC)sc1/N=C/c1ccccc1
inactive: [1]; [7] 67% | [1]; at 50.0 µM 5.15% | [2]; [7] 62% | [2]; at 50.0 µM -18.9% | [3]; [7] 45% | [3]; at 50.0 µM 4.25% | [4]; [7] 68% | [4]; at 50.0 µM 37.9% | [5]; at 50.0 µM 10.8% | [6]; at 50.0 µM -10.2%
active: [1]; [8] 86% | [2]; [8] 90% | [3]; [8] 91% | [4]; [8] 88% | [5]; [7] 77% | [5]; [8] 92% | [6]; [7] 73% | [6]; [8] 92%

NNc1ccc(Cl)cc1Cl
active: [1]; [7] 79% | [1]; [8] 97% | [1]; at 50.0 µM 98.4% | [2]; [8] 99% | [2]; at 50.0 µM 99.4% | [3]; [8] 98% | [4]; [7] 75% | [4]; [8] 99% | [5]; [7] 85% | [5]; [8] 98% | [5]; at 50.0 µM 98.8% | [6]; [7] 77% | [6]; [8] 98%
inactive: [2]; [7] 54% | [3]; [7] 66% | [3]; at 50.0 µM 50.6% | [4]; at 50.0 µM 58.6% | [6]; at 50.0 µM 48.1%

CN=C(N)N/N=C(\C)c1ccc2c(c1)Cc1ccccc1-2
inactive: [1]; [7] 32% | [2]; [7] 19% | [2]; at 50.0 µM 59.9% | [3]; [7] 51% | [4]; [7] 42% | [4]; at 50.0 µM 52.8% | [5]; [7] 48% | [6]; [7] 26%
active: [1]; [8] 98% | [1]; at 50.0 µM 77.5% | [2]; [8] 99% | [3]; [8] 96% | [3]; at 50.0 µM 84.2% | [4]; [8] 86% | [5]; [8] 95% | [5]; at 50.0 µM 81.5% | [6]; [8] 96% | [6]; at 50.0 µM 92.7%

N#CC(I)CS(=O)(=O)c1ccccc1 (stereo not given)
active: [1]; [7] 99% | [1]; [8] 99% | [2]; [7] 100% | [2]; [8] 99% | [2]; at 50.0 µM 98.7% | [3]; [7] 99% | [3]; [8] 99% | [3]; at 50.0 µM 99.3% | [4]; [7] 99% | [4]; [8] 99% | [5]; [7] 99% | [5]; [8] 99% | [6]; [7] 99% | [6]; [8] 98%
inactive: [1]; at 50.0 µM 54.7% | [4]; at 50.0 µM 55% | [5]; at 50.0 µM 45.4% | [6]; at 50.0 µM 42.7%

CCC1C[N+]2=C(c3cc(OC)c(OC)cc3CC2)c2c1cc1n2CCc2cc(OC)c(OC)cc2-1 (stereo not given)
active: [1]; [7] 99% | [1]; [8] 99% | [1]; at 50.0 µM 93% | [2]; [7] 100% | [2]; [8] 99% | [2]; at 50.0 µM 94.8% | [3]; [7] 99% | [3]; [8] 99% | [3]; at 50.0 µM 94.5% | [4]; [7] 96% | [4]; [8] 99% | [4]; at 50.0 µM 92.8% | [5]; [7] 99% | [5]; [8] 99% | [5]; at 50.0 µM 93.5% | [6]; [7] 97% | [6]; [8] 99% | [6]; at 50.0 µM 93.6%

CC1=C(C2=C(C)C(=O)C(=O)c3cc(C)ccc32)c2ccc(C)cc2C(=O)C1=O
active: [1]; [7] 89% | [1]; [8] 98% | [1]; at 50.0 µM 86.7% | [2]; [7] 95% | [2]; [8] 99% | [2]; at 50.0 µM 91.5% | [3]; [7] 98% | [3]; [8] 99% | [3]; at 50.0 µM 91.8% | [4]; [7] 71% | [4]; [8] 98% | [4]; at 50.0 µM 89.8% | [5]; [7] 98% | [5]; [8] 99% | [5]; at 50.0 µM 90.9% | [6]; [7] 97% | [6]; [8] 99% | [6]; at 50.0 µM 91%
